Source: PubChem BioAssay (Tox21)
Results filed as inconclusive are left out. Active and inactive are the calls of the source. Unless noted, calls come from the whole dose curve; as a rule, active = well fitted curve in the direction sought with a large enough effect in the repeat runs; inconclusive = weak or mixed curves; inactive = no such curve, though single readings can be large; an effect the other way counts as inactive or inconclusive.

Legend:
[1] = target: Luciferin 4-monooxygenase (Photinus pyralis) (UniProt P08659); assay: qHTS assay to identify small molecule inhibitors of firefly luciferase (AID 1224835); note: nearly all actives have a fitted effect of over 25% in size
Summary of the method: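 Quantitative HTS format; KM concentrations of both substrates. Purified P. pyralis FLuc activity quantified from luminescence images.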

[2] = qHTS assay to identify small molecule agonists of the constitutive androstane receptor (CAR) signaling pathway - cell viability counter screen (AID 1224836); note: nearly all actives have a fitted effect of over 45% in size
Summary of the method: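 Double-stable HepG2 hepatoma cells (hCAR plus CYP2B6-2.2kb) are treated for 23 h at 37 C with test compounds in 15-point concentration series. PK11195 at 0.75 uM final is co-added. Cell viability is quantified by CellTiter-Fluor.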

[3] = qHTS assay to identify small molecule antagonists of the constitutive androstane receptor (CAR) signaling pathway - cell viability counter screen (AID 1224837); note: nearly all actives have a fitted effect of over 45% in size
Summary of the method: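 Cells are seeded, rested 4 hr at 37 C/5% CO2, dosed with compound (15-point series) and 50 nM CITCO, incubated a further 23 hr, and then CellTiter-Fluor reagent is added before fluorescence is read. The line is HepG2 with stable hCAR and CYP2B6-2.2kb.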

[4] = target: Nuclear receptor subfamily 1 group I member 3 (Homo sapiens) (UniProt Q14994); assay: qHTS assay to identify small molecule agonists of the constitutive androstane receptor (CAR) signaling pathway (AID 1224839); note: nearly all actives have a fitted effect of over 15% in size; note: potency is the fitted concentration of half-maximal effect;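 for activation: HepG2 cells stably carrying human CAR and a CYP2B6 luciferase reporter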
Summary of the method: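 Readout: firefly luciferase luminescence via ONE-Glo. System: HepG2 double-stable for hCAR and CYP2B6-2.2kb. Conditions: 15-point compound titration, PK11195 at 0.75 uM final, 24 h incubation.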

[5] = target: Thyrotropin receptor (Homo sapiens) (UniProt P16473); assay: qHTS assay to identify small molecule agonists of the thyroid stimulating hormone receptor (TSHR) signaling pathway (AID 1224843; calls by dose curve; note: nearly all actives have a fitted effect of over 45% in size; note: potency is the fitted concentration of half-maximal effect)
Summary of the method: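 Using 15 concentrations per compound in triplicate, cAMP production was monitored in TSHR-HEK293 cells after 30 min compound incubation at RT; HTRF reagents followed, with fluorescence intensity recorded after 1 h.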

[6] = qHTS assay to identify small molecule agonists of the hypoxia (HIF-1) signaling pathway - cell viability counter screen (AID 1224844; calls by dose curve; note: nearly all actives have a fitted effect of over 50% in size)
Summary of the method: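 Viability counter screen: HRE-bla ME-180 cells plated 5 hrs before compound addition, treated 17 hrs at 37C and 5% CO2, then CellTiter-Glo added after the FRET reporter read; luminescence after 30 min.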

[7] = qHTS assay to identify small molecule agonists of H2AX (AID 1224845; active = well fitted activation curve with a large enough effect in the signal ratio in the repeat runs, not every such curve was filed as active; the % refers to the signal ratio)
Summary of the method: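 Wild-type CHO-K1 cells plated overnight, then exposed 3 hr at 37C to compounds at 15 concentrations (0.76% DMSO). Lysed, then HTRF anti-pH2AX(S139)-cryptate/anti-H2AX-d2 detection after 24 hr at room temperature; emissions 665 and 620 nm.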

[8] = qHTS assay to identify small molecule agonists of the hypoxia (HIF-1) signaling pathway (AID 1224846; active = well fitted activation curve with a large enough effect in the signal ratio in the repeat runs, not every such curve was filed as active; the % refers to the signal ratio)
Summary of the method: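 Agonist mode reporter screen. ME-180 cells stably expressing bla under HRE control received test compounds in DMSO for 17 hrs (37C, 5% CO2), and beta-lactamase activity was then detected with the CCF4-AM FRET substrate.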

[9] = qHTS assay to identify small molecule agonists of H2AX - cell viability counter screen (AID 1224847; calls by dose curve; note: nearly all actives have a fitted effect of over 30% in size; note: potency is the fitted concentration of half-maximal effect; for activity change, negative = cytotoxicity: top concentration of the series differs between compounds)
Summary of the method: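 For this counter screen, overnight-attached CHO-K1 cells received test compounds (15 concentrations, 0.76% DMSO final); 3 hr later at 37C, CellTiter-Glo reagent was added and luminescence recorded after 30 min at room temperature.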

[10] = qHTS RealTime-Glo MT Cell Viability Assay in HepG2 cells - 24 hour (AID 1224867); note: nearly all actives have a fitted effect of over 50% in size
Summary of the method: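 Tox21 10K library screened in qHTS format on HepG2 cells carrying RealTime-Glo reagents. Compounds were added after a 5 h preincubation, and the luminescent signal from continuous culture was measured repeatedly during 40 h treatment.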

[11] = qHTS RealTime-Glo MT Cell Viability Assay in HEK293 cells - 32 hour (AID 1224868); note: nearly all actives have a fitted effect of over 50% in size; note: potency is the fitted concentration of half-maximal effect; for activity change, negative = cytotoxic: top concentration of the series differs between compounds
Summary of the method: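 Luminescence generated by NanoLuc from substrate produced by living HEK293 cells served as the viability signal. Each value reflects the reading at its stated time point during continuous 40 h compound exposure at 37 C.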

[12] = qHTS RealTime-Glo MT Cell Viability Assay in HepG2 cells - 40 hour (AID 1224870); note: nearly all actives have a fitted effect of over 50% in size
Summary of the method: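 HepG2 cells mixed with RealTime-Glo MT reagents (NanoLuc plus cell-permeant prosubstrate) were seeded at 600 cells/well, incubated 5 h at 37 C/5% CO2, then pinned with compounds in DMSO; nonlytic luminescence tracked viability during 40 h treatment.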

[13] = A CellTox Green Cytotoxicity Assay to monitor cytotoxicity in HEK293 cells - 40 hour (AID 1224871); note: nearly all actives have a fitted effect of over 45% in size
Summary of the method: (§1)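 Dead-cell fluorescence measured kinetically: asymmetric cyanine dye, HEK293, 600 cells/well, 5 h settle, 23 nL cpd/DMSO, 37 C, reads 0–40 h every 8 h.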

[14] = qHTS assay to identify small molecule antagonists of the estrogen related receptor signaling pathway with the pleiotropic PPARgamma coactivator (PGC) from Tox21 10K library - cell viability counter screen (AID 1224840; active = well fitted cell-killing curve with a large enough effect in the repeat runs, not every such curve was filed as active; note: nearly all actives have a fitted effect of over 40% in size)
Summary of the method: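 Cell viability is measured by CellTiter-Fluor fluorescence in PGC/ERR cells that receive compounds after a 6-hour attachment period and are then incubated 17.5 hours at 37 C.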

[15] = A CellTox Green Cytotoxicity Assay to monitor cytotoxicity in HEK293 cells - 0 hour (AID 1224869); note: nearly all actives have a fitted effect of over 50% in size
Summary of the method: as §1

[16] = qHTS assay to identify small molecule antagonists of the estrogen related receptor signaling pathway with the pleiotropic PPARgamma coactivator (PGC) from Tox21 10K library (AID 1224841; call rule not given here)
Summary of the method: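 Cells stably carrying the PGC/ERR reporter, seeded at 2,000 per well, received pin-transferred compounds 6 h post-plating. Exposure lasted 18 h at 37 C. Signal: One-Glo luminescence.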

[17] = qHTS assay to identify small molecule agonists of the estrogen related receptor signaling pathway with the pleiotropic PPARgamma coactivator (PGC) from Tox21 10K library (AID 1224842); note: nearly all actives have a fitted effect of over 15% in size
Summary of the method: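 PGC/ERR reporter cells (NTP line) were seeded 2,000 per well, rested 6 h at 37 C/5% CO2, then pin-dosed with compounds in DMSO for 18 h at 37 C; luciferase read by One-Glo luminescence after 30 min at room temperature.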

[18] = qHTS assay to identify small molecule antagonists of the estrogen related receptor (ERR) signaling pathway from Tox21 library (AID 1224848); note: nearly all actives have a fitted effect of over 50% in size
Summary of the method: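 Tox21 10K compounds in DMSO tested for ERR pathway antagonism in NTP's ERR cell line; 18 h, 37 C exposure; ONE-Glo luminescence.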

[19] = qHTS assay to identify small molecule agonists of the estrogen related receptor (ERR) signaling pathway from Tox21 library (AID 1224849; calls by dose curve; note: nearly all actives have a fitted effect of over 15% in size); details: ERR reporter cell line, ONE-Glo luciferase, 18 h; at 92.4 µM (top of the series) unless noted
Summary of the method: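 Quantitative HTS in agonist format: NTP ERR cell line, compounds transferred in DMSO after 6 h plating, 18 h incubation at 37 C, ONE-Glo luminescence endpoint.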
% is set by controls: 0 for no effect and ±100 for the full control effect.

Chain of Luciferin 4-monooxygenase (Photinus pyralis) (P08659 whole entry, looked up): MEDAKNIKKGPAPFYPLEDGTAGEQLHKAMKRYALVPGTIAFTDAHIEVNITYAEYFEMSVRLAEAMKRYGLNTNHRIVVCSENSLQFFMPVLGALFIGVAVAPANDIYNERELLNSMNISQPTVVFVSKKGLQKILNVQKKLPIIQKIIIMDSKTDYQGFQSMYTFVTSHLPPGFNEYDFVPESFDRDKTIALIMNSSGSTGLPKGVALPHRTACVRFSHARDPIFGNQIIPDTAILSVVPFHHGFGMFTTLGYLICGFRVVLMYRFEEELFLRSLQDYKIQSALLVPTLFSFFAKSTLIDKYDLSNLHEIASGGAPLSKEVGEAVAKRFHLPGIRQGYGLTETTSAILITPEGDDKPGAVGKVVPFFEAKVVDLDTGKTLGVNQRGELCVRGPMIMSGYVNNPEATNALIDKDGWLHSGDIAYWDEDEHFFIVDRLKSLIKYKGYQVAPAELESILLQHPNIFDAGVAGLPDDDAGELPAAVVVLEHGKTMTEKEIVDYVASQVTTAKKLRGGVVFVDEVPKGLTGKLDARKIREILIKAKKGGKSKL
Chain of Thyrotropin receptor (Homo sapiens) (P16473 whole entry, looked up): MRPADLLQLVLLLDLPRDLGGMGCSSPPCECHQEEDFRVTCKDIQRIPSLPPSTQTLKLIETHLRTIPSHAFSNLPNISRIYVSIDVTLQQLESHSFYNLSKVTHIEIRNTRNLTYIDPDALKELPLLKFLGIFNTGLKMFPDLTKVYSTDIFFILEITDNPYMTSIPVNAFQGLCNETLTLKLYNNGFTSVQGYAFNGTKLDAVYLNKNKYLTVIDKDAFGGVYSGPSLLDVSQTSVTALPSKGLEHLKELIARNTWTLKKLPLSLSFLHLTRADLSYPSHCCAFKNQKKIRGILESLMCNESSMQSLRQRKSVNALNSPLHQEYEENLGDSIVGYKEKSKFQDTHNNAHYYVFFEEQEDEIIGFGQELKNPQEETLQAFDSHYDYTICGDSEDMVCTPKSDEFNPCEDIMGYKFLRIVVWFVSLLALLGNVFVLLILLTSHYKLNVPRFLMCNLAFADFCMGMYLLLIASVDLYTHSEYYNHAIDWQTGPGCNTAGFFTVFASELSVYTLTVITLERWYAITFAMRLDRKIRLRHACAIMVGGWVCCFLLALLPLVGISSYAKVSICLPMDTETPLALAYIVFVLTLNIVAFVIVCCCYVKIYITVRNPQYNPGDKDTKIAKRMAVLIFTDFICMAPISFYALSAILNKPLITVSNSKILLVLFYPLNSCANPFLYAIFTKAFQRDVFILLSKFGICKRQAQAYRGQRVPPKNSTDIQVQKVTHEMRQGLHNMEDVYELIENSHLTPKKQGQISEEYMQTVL
Chain of Nuclear receptor subfamily 1 group I member 3 (Homo sapiens) (Q14994 whole entry, looked up): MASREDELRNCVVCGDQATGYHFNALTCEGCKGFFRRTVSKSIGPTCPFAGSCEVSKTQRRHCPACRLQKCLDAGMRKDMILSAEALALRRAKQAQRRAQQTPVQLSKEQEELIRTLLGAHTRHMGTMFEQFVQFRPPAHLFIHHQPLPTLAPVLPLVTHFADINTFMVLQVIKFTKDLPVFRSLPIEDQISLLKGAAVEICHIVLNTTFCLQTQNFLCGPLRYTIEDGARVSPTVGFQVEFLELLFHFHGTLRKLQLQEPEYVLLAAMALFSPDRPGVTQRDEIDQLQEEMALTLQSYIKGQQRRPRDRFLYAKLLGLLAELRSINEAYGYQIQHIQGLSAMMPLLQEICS

OCCC(O)CO (stereo not given)
inactive: Potency [1] | Potency [2] | Potency [3] | Potency [4] | Potency [5] | Potency [6] | Potency [7] | outcome [8] | Potency [9] | Potency [10] | Potency [11] | Potency [12] | Potency [13]

Clc1nc2ccccc2s1
inactive: Potency [1] | Potency [2] | Potency [3] | Potency [14] | Potency [5] | Potency [6] | Potency [7] | outcome [8] | Potency [9] | Potency [10] | Potency [11] | Potency [15] | Potency [12] | Potency [13]

CCC(C)c1ccccc1 (stereo not given)
inactive: Potency [1] | Potency [2] | Potency [3] | Potency [14] | Potency [5] | Potency [6] | Potency [7] | outcome [8] | Potency [9] | Potency [10] | Potency [11] | Potency [15] | Potency [12] | Potency [13]

CCCCN(CCCC)CCC(O)c1cc2c(Cl)cc(Cl)cc2c2cc(C(F)(F)F)ccc12 (stereo not given)
inactive: Potency [1] | Potency [2] | Potency [3] | Potency [4] | Potency [5] | Potency [7] | Potency [11] | Potency [15] | Potency [13]

COc1nccnc1CC(C)C
inactive: Potency [1] | Potency [2] | Potency [3] | Potency [14] | Potency [16] | Potency [17] | Potency [5] | Potency [6] | Potency [7] | outcome [8] | Potency [9] | Potency [18] | activity change, positive = activation [19] 0.914% | Potency [10] | Potency [11] | Potency [15] | Potency [12] | Potency [13]

O=S(=O)(O)c1cc(S(=O)(=O)O)c2ccc3c(S(=O)(=O)O)cc(S(=O)(=O)O)c4ccc1c2c43
inactive: activity change, negative = inhibition [1] -0.173% [at 23.6 µM] | viability change, negative = cytotoxic [2] 3.39% [at 19 µM] | activity change, negative = cytotoxicity [3] 0.0028% [at 19 µM] | viability change, negative = cytotoxic [14] 1.08% [at 19 µM] | activity, negative = inhibition [16] 13.5% [at 19 µM] | activation [17] 0.18% [at 19 µM] | activation [5] -6.64% [at 19 µM] | activity change, negative = cytotoxicity [6] 1.23% [at 15.8 µM] | activation [8] -0.0206% [at 15.8 µM] | activity, negative = inhibition [18] 17.9% [at 19 µM] | activity change, positive = activation [19] 9.26% [at 19 µM] | activity change, negative = cytotoxic [11] 2.34% [at 15.8 µM] | cytotoxicity [15] -7.26% [at 15.8 µM] | activity change, negative = cytotoxic [12] 8.14% [at 15.8 µM] | cytotoxicity increase [13] -6.93% [at 15.8 µM]

CC1=C(/C=C/C(C)=C/C=C/C(C)=C\C=O)C(C)(C)CCC1
inactive: Potency [1] | Potency [2] | Potency [3] | outcome [8] | Potency [10] | Potency [15] | Potency [12]
active: Potency [4] 23 µM | Potency [5] 10.3 µM | Potency [9] 107 µM | Potency [11] 46.4 µM

CCN(CC)c1cccc(C)c1
inactive: Potency [1] | Potency [2] | Potency [3] | Potency [14] | Potency [16] | Potency [17] | Potency [6] | Potency [7] | outcome [8] | Potency [9] | Potency [18] | activity change, positive = activation [19] 9.53% | Potency [10] | Potency [11] | Potency [15] | Potency [13]
